Source: PubChem BioAssay (University of Kansas High Throughput Screening Laboratory)
mHTT CaM bind: mHTT-calmodulin interaction abrogation; inhibition, % at 15 µM; P42858; AID 1671202; AlphaScreen His-mHTT/GST-CaM binding, luminescence; 190,000 compounds, 3.6% hits;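 note: 0% = both proteins with DMSO and 100% = one protein alone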
Pf apPOL block: Pf-apPOL DNA polymerase inhibition; Recombinant Pf-apPOL, molecular beacon fluorescence, 1.5 h; inhibition, % at 10 µM; 210,000 compounds, 0.25% hits
The depositor's hits bear a star; . = no result given; ! = a repeat was not active. Compounds with a hit are over-represented: about 3.6% of the library has one in this group of screens. Cut-off read from the data, not from the text of the source: active = inhibition above about 50%; inactive = the rest.

SMILES	mHTT CaM bind	Pf apPOL block
COc1ccc(OC)c(NC(=O)c2c(NC(=O)CN3CCCC(C)C3)sc3c2CCC3)c1 (stereo not drawn)	-2.9	-9.9
O=c1sc(N2CCc3ccccc3C2)nc2ccsc12	-101.0	-3.3
CCN(CC)c1ccc(N=C2C(=O)Nc3ccccc32)cc1	100.0*	-38.8
CN1CCN(C(=N)C(C#N)=Cc2[nH]c3ccccc3c2O)CC1	24.0	1.2
CCC1=NN(C(=O)c2ccc(Cl)cc2)C(O)(c2ccc(Br)cc2)C1 (stereo not drawn)	85.0*	-12.1
COc1ccc(C(Nc2cccc(C)n2)c2ccc3cccnc3c2O)cc1 (stereo not drawn)	100.0*	3.4
Cc1ccc(CN2CCC(C(=O)N3CCOCC3)CC2)o1	-7.2	-2.6
CC/C(O)=C(/C#N)c1nc2ccccc2[nH]1	6.8	29.0
Cc1sc(NC(=O)c2ccccc2)c(C(Nc2ccccn2)c2cccs2)c1C (stereo not drawn)	-8.7	0.1
O=C(O)c1cc([N+](=O)[O-])c(C(=O)O)cc1Oc1cc(Cl)c(Cl)cc1Cl	-5.0	-5.2
COCCCN1C(=O)C(O)=C(C(=O)c2ccco2)C1c1cccc([N+](=O)[O-])c1 (stereo not drawn)	2.7	-4.5
Cn1c(C(O)(c2ccccc2)C(O)c2ccco2)nc2ccccc21 (stereo not drawn)	-3.0	11.4
O=C(Nc1ccc2c(c1)OCO2)C1CCN(c2cc(N3CCCC3)ncn2)CC1	60.6*	-6.1
CSC1=N/C(=C/c2ccc(Br)cc2)C(=O)S1	7.0	5.9
COCOCCn1cc(CN2CCS(=O)(=O)N(Cc3ccc(-c4ccccc4)cc3)C(C)C2=O)nn1 (stereo not drawn)	58.9*	6.2
O=C1c2ccccc2C(=O)c2c(O)ccc(O)c21	41.8	-27.1
O=[N+]([O-])c1ccccc1-c1ccc(CN2CCN(c3ccccc3F)CC2)o1	23.1	-3.7
CC(C)(C)CC(C)(C)c1ccc(OCC(O)C[N+](C)(C)C)cc1 (stereo not drawn)	27.8	-1.4
COc1cccc(C(C)NC(=O)c2cc3ccccn3c2)c1 (stereo not drawn)	67.8*	-3.2
CCOc1ccccc1C(=O)n1cc(Cl)cn1	-5.0	97.7*!
COc1cc(OC)c(CNc2ccc3c(c2)OCO3)cc1Br	99.6*	-6.9
CCSc1nc(C2CC2)cc(C(F)(F)F)c1C#N	-17.9	.
Cc1nc2c(C(=O)NC3CCCC3)cnn2c(C)c1Cc1cccc(Br)c1	10.0	-0.1
CCN1CCn2cc(C(=O)N3CCN(c4ccc(Cl)cc4)CC3)nc2C1	43.7	-5.6
N#Cc1cc([N+](=O)[O-])cnc1SCC(=O)Nc1ccccc1	-3.6	-1.6
SMILES	mHTT CaM bind	Pf apPOL block
O=C(NC(Cc1ccccc1)C(=O)O)c1ccc([N+](=O)[O-])cc1 (stereo not drawn)	1.7	0.7
O=c1[nH]c(CN2CCCCC2)nc2c1oc1ccccc12	4.0	69.3*
CC1=C(C)CC2C(=O)C3=C(C(=O)C2C1)C1c2ccccc2C3c2ccccc21 (stereo not drawn)	61.0*	-2.1
COc1cccc(C(=O)N2CCC(c3cnn(-c4ccccc4)c3)CC2)c1	0.0	-6.5
Cc1ccc(Nc2nccc(C3CCCN(C(=O)Cc4cccs4)C3)n2)cc1 (stereo not drawn)	63.2*	-5.1
COc1ccccc1C=C1Oc2cc(OCC=C(C)C)ccc2C1=O	-4.7	0.5
CCCC1c2ccc(C)n2CCN1C(=O)Nc1cccc(Cl)c1 (stereo not drawn)	27.7	5.9
CC(=O)Nc1cc(C(=O)NCCN2CCCCC2)c2ccc(C)nc2c1	6.3	24.5
COc1ccc(OC)c(N=Cc2c(C)[nH]n(-c3ccccc3)c2=O)c1	67.0*	0.3
Cc1ccc(Nc2cc(-n3cccn3)ncn2)cc1	-0.5	-3.9
O=C1NC(=O)C2C1C1C=Cc3ccccc3N1C2C(=O)c1ccc(F)cc1 (stereo not drawn)	52.0*	.
COc1cccc(N=c2oc3c(C)ncc(CO)c3cc2C(=O)Nc2ccccc2F)c1	3.0	0.8
CCOC(=O)C(=CNc1cc(C(F)(F)F)cc(C(F)(F)F)c1)[N+](=O)[O-]	.	-8.0
COc1ccc(OC)c(CNc2sc3c(c2C(=O)Nc2ccccc2OC)CCC3)c1	81.7*	3.6
O=C(CSc1ccccc1)N1CCc2c(nc3cc[nH]n3c2=O)C1	-1.2	-18.4
Cc1ccccc1C1C(C#N)=C(N)OC2=C1C(=O)CC(C)(C)C2 (stereo not drawn)	-2.1	1.2
CCCCSc1nnc(CSc2ncccn2)n1-c1ccc(OC)cc1	12.3	-9.4
Oc1ccc(Nc2nc(-c3cccnc3)cs2)cc1	58.0*	1.1
O=c1[nH]c2ccc(Br)cc2c(-c2ccccc2)c1C1=NNC(c2ccco2)C1 (stereo not drawn)	100.0*	-2.2
O=[N+]([O-])c1cc(Br)c2nsnc2c1N1CCCCC1	77.0*!	-8.4
CC(=O)Nc1nc2n(n1)C(c1ccccc1)C=C(c1ccccc1)N2 (stereo not drawn)	13.0	14.6
O=c1[nH]nc(SCc2nc(-c3ccc(F)cc3)no2)n2nc(-c3cccs3)cc12	0.2	2.3
O=C(O)CC1SC(c2ccc3c(c2)OCO3)=NC1=O (stereo not drawn)	.	51.8*
NS(=O)(=O)c1ccc(N=Cc2ccccc2O)cc1	.	0.8
CCCCOC(=O)c1ccc(OS(=O)(=O)c2ccc(Cl)cc2)cc1	.	-30.6
SMILES	mHTT CaM bind	Pf apPOL block
Cc1nc(Nc2ccc(F)cn2)sc1C(=O)N1CCN(c2ccc(F)cc2)CC1	84.5*	-4.6
Cc1ccc(CNC(=O)C2CCCN(c3nc4c(s3)c(C)nn4-c3ccccc3)C2)o1 (stereo not drawn)	33.8	-4.2
Cc1nc(-c2ccncc2)nc2c1CCC(=O)N2Cc1cccs1	6.0	-3.3
CCOC(=O)c1c(-c2ccccc2)oc2c1cc(OC(=O)c1cc(OC)c(OC)c(OC)c1)c1ccccc12	6.7	58.2*
C(=Nc1c2ccccc2nc2ccccc12)c1cccc2c1OCOC2	-2.5	.
Cc1ccc(S(=O)(=O)c2cc3c(=O)n4ccccc4nc3n(Cc3ccco3)c2=N)cc1	52.0*	1.5
O=C(Nc1nnc(C2CC(=O)N(c3ccccc3)C2)o1)c1ccccc1F (stereo not drawn)	13.5	-2.3
COc1ccccc1C(CC(=O)O)c1ccc2c(c1)OCO2 (stereo not drawn)	-1.1	-6.6
Cc1ccc(S(=O)(=O)N2CCC(=O)N([C@H](COCc3cccc(C)c3)C(C)C)CC2)cc1	-9.0	-3.9
O=C(c1ccccc1C(F)(F)F)N1CCN(S(=O)(=O)C2CC2)CC1	-17.8	-4.8
O=C1CCN(CCc2ccccc2)CCN1[C@H](COc1ccccc1)Cc1ccccc1	98.2*	-4.4
COc1ccc(C2=CC(c3ccccc3)SC(N)=N2)cc1 (stereo not drawn)	11.2	.
CC(=O)NC(c1ccco1)c1cc([N+](=O)[O-])c2cccnc2c1O (stereo not drawn)	100.0*	-5.3
O=C(O)CCCc1nc2ccccc2[nH]1	-6.0	-2.5
CC(=O)C1=C(C)NC(SCC=C(C)C)=C(C#N)C1c1ccco1 (stereo not drawn)	-42.3	-4.2
O=C(O)c1cc(C2CC2)n(C2CCS(=O)(=O)C2)n1 (stereo not drawn)	-19.1	-7.9
Cc1cc(C)cc(NC(=O)CC2COc3ccccc3NC2=O)c1 (stereo not drawn)	-3.8	3.4
CCc1cc(-c2n[nH]c(C)c2Oc2ccc(F)cc2)c(O)cc1O	100.2*	8.5
Cc1ccc(-c2nnc3s/c(=C\c4ccccc4)c(=O)n23)cc1	6.0	-5.7
O=S(=O)(c1ccccc1)c1nc(-c2ccccc2)oc1N1CCOCC1	1.0	-2.9
CCC(=O)NCc1csc(C2CCCN(C(=O)c3cc(F)ccc3F)C2)n1 (stereo not drawn)	-1.0	-2.0
COc1cccc(NC(=O)c2ccc(-c3ccc(F)cc3)nc2)c1	-0.7	-1.7
O=[N+]([O-])c1c(Cl)cc(O)c2c1C1C=CCC1C(c1ccc(Cl)cc1)N2 (stereo not drawn)	88.0*	0.3
CCCCC(=O)N1C/C=C\C(c2ccc(OC)cc2)N(Cc2ccc(F)cc2)C(=O)[C@@H]1Cc1ccccc1 (stereo partly drawn)	47.4	-0.4
CCn1c(=O)c2c(ncn2Cc2ccc(F)cc2F)n(-c2ccc(C)cc2)c1=O	1.0	-4.5
